Source: PubChem
This is a sample that favours compounds with a hit; in the whole collection about 12% have one here.
HP1b chromo inh – HTS for Inhibitors of HP1-beta Chromodomain Interactions with Methylated Histone Tails; AID 540317, 2011; Potency, µM (series often up to 114 µM), for the others: at the highest dose activity change, negative = inhibition, hits mostly inhibitors; 390,000 tested, 0.56% active; AlphaScreen HP1-beta / biotin-H3K9me3 peptide binding; note: nearly all actives have a fitted effect of over 70% in size
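HP1-beta protein (50 nM final) preincubated 30 min at room temperature with biotinylated H3(1-18)K9me3 peptide (50 nM) in PBS pH 7.4, 0.01% Tween-20, then compound added for 30 min. AlphaScreen streptavidin donor/nickel chelate acceptor beads (10 ug/mL final), 30 min dark, luminescence read.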
L3MBTL1 inh – qHTS Assay for the Inhibitors of L3MBTL1; 230,000 tested, 0.66% active; AID 485360, 2010; Lethal(3)malignant brain tumor-like protein 1 (Homo sapiens), Q9Y468; Potency, µM (titrated, usually from 57.1 µM), for inactives: at the top dose activity, negative = inhibition, hits mostly inhibitors; AlphaScreen L3MBTL1–H3K9me1 peptide binding; note: % is set by controls: 0 for no effect and ±100 for the full control effect; nearly all actives have a fitted effect of over 60% in size
Target sequence (Q9Y468 whole entry, looked up): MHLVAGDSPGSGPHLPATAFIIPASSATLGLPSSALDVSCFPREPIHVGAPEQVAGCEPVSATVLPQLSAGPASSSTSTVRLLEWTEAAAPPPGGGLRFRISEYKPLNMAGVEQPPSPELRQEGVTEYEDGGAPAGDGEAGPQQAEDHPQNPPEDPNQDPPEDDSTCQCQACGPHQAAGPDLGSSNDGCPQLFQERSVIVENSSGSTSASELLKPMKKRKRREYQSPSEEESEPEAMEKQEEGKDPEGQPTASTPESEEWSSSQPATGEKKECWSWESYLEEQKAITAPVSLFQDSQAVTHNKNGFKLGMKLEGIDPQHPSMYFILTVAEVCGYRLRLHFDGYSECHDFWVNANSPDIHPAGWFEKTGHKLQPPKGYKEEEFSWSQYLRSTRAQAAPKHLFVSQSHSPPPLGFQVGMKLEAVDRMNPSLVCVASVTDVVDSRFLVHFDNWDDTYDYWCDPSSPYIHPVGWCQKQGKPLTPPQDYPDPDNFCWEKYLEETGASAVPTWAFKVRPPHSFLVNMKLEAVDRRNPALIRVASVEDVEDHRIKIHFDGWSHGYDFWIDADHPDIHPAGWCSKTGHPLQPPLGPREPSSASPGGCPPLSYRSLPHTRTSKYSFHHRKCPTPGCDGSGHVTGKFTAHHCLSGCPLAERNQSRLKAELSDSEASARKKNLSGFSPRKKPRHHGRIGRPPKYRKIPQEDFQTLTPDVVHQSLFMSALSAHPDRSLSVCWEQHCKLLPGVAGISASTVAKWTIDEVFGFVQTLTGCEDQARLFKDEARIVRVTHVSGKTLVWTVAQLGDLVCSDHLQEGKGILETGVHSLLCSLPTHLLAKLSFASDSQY
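L3MBTL1 (50 nM) pre-complexed 30 min with biotinylated H3(1-15)K9me1 peptide (75 nM), then compounds added for 30 min at room temperature; AlphaScreen streptavidin donor/nickel chelate acceptor beads (10 ug/mL final) read after 30 min dark incubation.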
JMJD2A Tudor inh – qHTS Assay for Inhibitors of JMJD2A-Tudor Domain | Lysine-specific demethylase 4A (Homo sapiens), O75164 | AID 504339, 2011 | 390,000 tested, 4.4% active | AlphaScreen JMJD2A-Tudor / H3K4me3 peptide binding | Potency, µM (titrated, usually from 114 µM), inactives show at the top dose activity change, negative = inhibition, usual class: inhibitors; note: % is set by controls: 0 for no effect and ±100 for the full control effect; nearly all actives have a fitted effect of over 50% in size
G9a inh – qHTS Assay for Inhibitors of Histone Lysine Methyltransferase G9a. Histone-lysine N-methyltransferase EHMT2 (Homo sapiens), Q96KQ7. G9a H3K9 monomethylation, AlphaScreen, 2 h. Potency, µM (top dose mostly 102 µM), for inactives: top-dose activity, negative = inhibition, most hits filed as inhibitors. 350,000 tested, 8.8% active. AID 504332, 2011; note: % is set by controls: 0 for no effect and ±100 for the full control effect; nearly all actives have a fitted effect of over 75% in size
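AlphaScreen detection with an anti-monomethyl H3K9 antibody quantified product after a 2 h room-temperature reaction containing 500 nM biotinylated H3K9 peptide, 20 µM SAM and 20 nM enzyme, which had been preincubated 15 min with compound.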
Sfp PPTase inh – qHTS Assay for Inhibitors of Bacillus subtilis Sfp phosphopantetheinyl transferase (PPTase); 4'-phosphopantetheinyl transferase ffp (Bacillus subtilis), Q9F4F7; Biochemical Sfp PPTase activity, qHTS; Potency, µM, for inactives: largest response in the series, negative = inhibition, hits mostly inhibitors; 310,000 tested, 3.5% active;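 note: the enzyme is Sfp with the accession as filed and its product quenches rhodamine fluorescence; 0% = enzyme reaction without inhibitor and -100% = no enzyme wells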
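Compounds were incubated with enzyme (final 15 nM) for 15 min at room temperature before substrate addition started the reaction. Fluorescence at 525 nm excitation, 598 nm emission was recorded immediately and after 30 minutes.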
BAZ2B block – qHTS Assay for Inhibitors of BAZ2B; Bromodomain adjacent to zinc finger domain protein 2B (Homo sapiens), Q9UIF8; AlphaScreen BAZ2B-H3K14Ac peptide displacement; Potency, µM (doses to about 114 µM), for the others: at the top dose activity change, negative = inhibition, usual class: inhibitors; 360,000 tested, 4.4% active; AID 504333, 2011; note: % is set by controls: 0 for no effect and ±100 for the full control effect; nearly all actives have a fitted effect of over 60% in size
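Protein-peptide AlphaScreen: BAZ2B 50 nM, b-H3K14Ac 50 nM, 1x PBS pH 7.4 + 0.01% Tween-20. Preincubation 30 min RT; cpd 30 min RT (top 110 uM); beads 20 min RT, light-protected.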
The depositor's hits bear a star; ? = inconclusive; · = no result shown; [ ] = another dose, or the depositor's remark. Calls come from the whole dose curve; as a rule, active = well fitted curve in the direction sought with a large enough effect; inconclusive = small, poorly fitted or top-dose-only effect, or another doubt; inactive = no such curve, though single readings can be large; an effect the other way counts as inactive or inconclusive. Potency is the fitted concentration of half-maximal effect.

SMILES	HP1b chromo inh	L3MBTL1 inh	JMJD2A Tudor inh	G9a inh	Sfp PPTase inh	BAZ2B block
Cc1cc(=S)nc(-c2ccccn2)[nH]1	-3%	-7%	?	?	35µM*	?
CCOc1ccccc1Nc1nc(-c2sc(NC(=O)c3ccc([N+](=O)[O-])cc3)nc2C)cs1	·	-6%	·	?	-2%	?
O=C(Nc1ccc(CN2CCOCC2)cc1)c1ccc(Cl)cc1Cl	47%	3%	-3%	17%[59 µM]	19%	3%
COc1ccc(C(NC(=O)CN2C(=O)NC3(CCc4ccccc43)C2=O)c2ccccc2)cc1 (configuration not stated)	52%	-4%	-11%	-13%[12.7 µM]	·	-27%
Cc1cccc(N2C(=O)c3cccc4c(N5CCCCC5)c([N+](=O)[O-])cc(c34)C2=O)c1C	?	-16%	?	-11%[59 µM]	2%	?
O=S1(=O)N=C(N/N=C/c2ccc(Br)o2)c2ccccc21	19%	1%	?	40µM*	1%	0%
C(=N\n1cnnc1)/c1ccccn1	27%	·	-14%	10%[12.7 µM]	22%	-4%
Cc1cc(=O)oc2cc(OCC(=O)Nc3nnc(CC(C)C)s3)ccc12	44%	4%	-19%	-2%[12.7 µM]	1%	0%
COc1ccc(/C=N/NC(=O)Cn2nc(C)c([N+](=O)[O-])c2C)cc1	11%	-2%	79µM*	13%[59 µM]	-2%	-3%
O=C(c1cc(-c2ccccc2Cl)nc2ccccc12)N1CCC1	14%	3%	-9%	-38%	·	-2%
COc1cccc(-n2ccnc2SCC(=O)Nc2ccc(Cl)c(Cl)c2)c1	-3%[57 µM]	·	-14%	2%[59 µM]	·	?
O=c1c(-c2ccc3c(c2)OCCO3)coc2cc(O)cc(O)c12	23%	-6%	-17%	-1%[59 µM]	20µM*	-30%
Cc1nc(-c2ccccc2)sc1C(=O)NN	66%	17%	-22%	?	10%	-30%
Nc1nc(-c2ccccc2)cn1N	11%	4%	-27%	26%[59 µM]	-5%	?
O=C(O)c1cc(N/N=C/c2ccc(OCc3ccccc3)cc2)ccc1Cl	17%	?	-20%	22µM*	-7%	?
CCN(CC)S(=O)(=O)c1ccc(NC(=O)CN(c2ccccc2)S(=O)(=O)N(C)C)cc1	22%	·	-11%	-19%[59 µM]	·	-2%
O=C(Nc1ccccc1N1CCCCC1)c1ccc([N+](=O)[O-])o1	45µM*	-23%	?	11µM*	·	11µM*
Fc1cccc(F)c1CN1CCN(c2ncccn2)CC1	8%	-5%	?	11%[59 µM]	-16%	4%
O=C(c1ccc(Cl)cc1)c1oc2ccccc2c1CS(=O)c1ccccc1 (configuration not stated)	-4%	-7%	?	?	45µM*	-35%
CCOc1ccc(NC2c3ccccc3C(=O)N2Cc2ccc3c(c2)OCO3)cc1 (configuration not stated)	?	·	45µM*	35µM*	1%	16µM*
COc1ccc(N2CCN(Cc3csc(C)c3-c3ccc(C)cc3)CC2)cc1	35µM*	·	13µM*	11µM*	-21%	28µM*
COC(=O)/C(C#N)=C/c1c(N2CCCCCC2)nc2c(C)cccn2c1=O	-1%	·	-33%	36%	-13%	23%
COc1ccccc1N1CCN(c2ccc(=O)n(CC(=O)NCc3ccc(F)cc3)n2)CC1	54%	·	-24%	-25%[59 µM]	·	-16%
CSCCC1Nc2ccc(S(=O)(=O)N3CCOCC3)cc2NC1=O (configuration not stated)	29%	-7%	-19%	3.2µM*	10%	·
COC(=O)C1=C(C)N(c2ccc(OC)c(OC)c2)C(=O)C1	50%	3%	-17%	71µM*	11%	-2%
SMILES	HP1b chromo inh	L3MBTL1 inh	JMJD2A Tudor inh	G9a inh	Sfp PPTase inh	BAZ2B block
NC(N)=NS(=O)(=O)c1ccc(NC(=S)NC(=O)c2ccncc2)cc1	?	·	-27%	-17%[59 µM]	50µM*	3%
COc1ccc(S(=O)(=O)NCc2cccn2Cc2cc(C)ccc2C)cc1OC	-12%	·	-33%	-1%[12.7 µM]	·	?
CCCOc1ccc(NC(=O)Cc2ccc(S(=O)(=O)N3CCOCC3)s2)cc1OCCC	-22%	-15%	?	79µM*	·	-39%
CCN1CCN(Cc2nc3ccc([N+](=O)[O-])cc3c(=O)n2-c2ccc(OC)cc2OC)CC1	-20%	·	-12%	29%	-4%	23%
CCCCOC(=O)C1=C(C)Nc2ncnn2C1c1ccc(OC)c(OC)c1 (configuration not stated)	35%	-2%	-29%	50µM*	8%	?
COc1ccc(C(=O)NCc2nnc(SCC(=O)c3ccccc3)n2C)cc1OC	19%	-5%	-13%	56µM*	·	7%
COc1ccc(N2CCC(CNC(=S)Nc3cc(C)cc(C)c3)C2)cc1 (configuration not stated)	16µM*	·	20µM*	?	2%	3.2µM*
CCOc1ccc(NC(=O)N(Cc2cn(CC)c3ccccc23)C2CCCCCC2)cc1	13%	·	?	?	·	·
CCN(CC)c1ccc(NC(=O)Cn2cc3c(n2)CCCC3)c(C)c1	14%	·	?	10µM*	·	-28%
COc1ccc(NC(=O)Cn2c(=O)n(-c3ccc(Cl)cc3)c(=O)c3c(C)c(C(=O)N(C)C)sc32)cc1Cl	27%	·	-27%	1%[59 µM]	·	-1%
CCCCOC(=O)c1ccc(NC(=O)c2ccc3c(c2)CCCN3S(C)(=O)=O)cc1	14%	·	-15%	-3%[59 µM]	·	-11%
CC(=O)Nc1nonc1-c1nnc(SCC(=O)Nc2ccc(F)cc2F)n1-c1ccccc1	45%	·	-13%	-2%[59 µM]	·	-2%
COc1cccc(Nc2nc3ccccc3nc2NS(=O)(=O)c2cccs2)c1	33%	5%	89µM*	2%[12.7 µM]	19%	-1%
O=C1N[C@@H](Cc2ccccc2)C(=O)N1CCN1CCOCC1	1%	·	-25%	?	19%	6%
